MCF10A rerep = DNA re-replication induction in MCF 10a cells. MCF 10A DNA re-replication, Hoechst nuclear intensity, 48 h. Potency, µM (top dose mostly 46.1 µM), most hits filed as activators. 2.9% of 350,000 active. AID 624296; further: nearly all actives have a fitted effect of over 50% in size
KB-V1 MDR tox = kills drug-selected multidrug resistant KB-V1 cells. KB-V1 MDR cells viability, CellTiter-Glo, 72 h. 3.4% of 400,000 active. Potency, µM (highest dose often 46.1 µM), hits mostly cytotoxic. AID 1347076; further: nearly all actives have a fitted effect of over 60% in size
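Cytotoxicity toward P-gp-expressing KB-V1 cells was determined as loss of CellTiter-Glo luminescence after 72 h at 37 degrees C. Compounds were tested in quantitative HTS format across a concentration range, with curves fitted to normalized data.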
SW480 rerep = induces DNA re-replication in SW480 colon adenocarcinoma cells. 1.8% of 340,000 active. SW480 DNA re-replication, Hoechst DNA content imaging, 48 h. Potency, µM (highest dose often 46.1 µM), actives largely listed as activators; further: nearly all actives have a fitted effect of over 55% in size
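Cells (250 per well) received 23 nL compound or DMSO by pin tool and were kept 48 hr at 37 C, 5% CO2. Nuclei were then stained with Hoechst for 40 min and scanned for DNA content.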
KB-3-1 tox = kills parental KB-3-1 adenocarcinoma cells. KB-3-1 viability, CellTiter-Glo ATP luminescence, 72 h. Potency, µM (titrated, usually from 46.1 µM), hits mostly cytotoxic. 1.4% of 400,000 active; further: nearly all actives have a fitted effect of over 60% in size
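Using CellTiter-Glo luminescence, growth of non-resistant KB-3-1 adenocarcinoma cells is assessed 72 h after pin-tool compound addition at 37 °C. Normalized responses across the concentration series yield fitted curves.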
HT1080-NT tox = kills 2HG-producing HT-1080-NT fibrosarcoma cells; HT-1080-NT fibrosarcoma viability, CellTiter-Glo ATP luminescence, 48 h; AID 686970; Potency, µM (series often up to 46.1 µM), most hits filed as cytotoxic; 1.6% of 360,000 active;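 further: NT is the 2HG producing partner of a matched IDH1 knockdown line; nearly all actives have a fitted effect of over 55% in size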
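HT-1080-NT; 750 cells/well; 5% FBS RPMI; 48 h compound, 37 degrees C; CellTiter-Glo luminescence; curve fitting and curve-class assignment.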
HT1080 IDH1KD tx = kills HT-1080 cells with IDH1 knockdown | AID 686971 | HT-1080 IDH1 knockdown viability, ATP luminescence, 48 h | Potency, µM (highest dose often 46.1 µM), hits mostly cytotoxic | 2% of 360,000 active
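Using the IDH1-knockdown HT-1080 line run in the same batch and compound series as the NT line, viability after 48 h at 37 °C was determined by CellTiter-Glo luminescence and expressed as % activity.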
Large screens that a line does not name were inactive. Only some compounds are listed: those with a hit (about 7.9% of all), similar ones and a draw of the others. The call rests on the fitted dose curve; in most records, active means well fitted curve in the direction sought with a large enough effect; inconclusive means small, poorly fitted or top-dose-only effect, or another doubt; inactive means no such curve, though single readings can be large; an effect the other way counts as inactive or inconclusive.

CN(CC(=O)NCCc1ccc(S(N)(=O)=O)cc1)Cc1ccc(Cl)cc1Cl	KB-V1 MDR tox 16µM, KB-3-1 tox inconclusive
CCCCN(C)CCNC(=O)Cn1ncc2c3ccccc3n(CCC)c2c1=O	none (no result: MCF10A rerep, SW480 rerep, HT1080-NT tox, HT1080 IDH1KD tx)
NCCOc1ccc(C2CCCCC2)cc1	SW480 rerep inconclusive, HT1080 IDH1KD tx inconclusive
CCOC(=O)c1sc2nc3c(cc2c1N)COC(C)(C)C3	MCF10A rerep inconclusive, KB-3-1 tox inconclusive
CCc1cccc(CC)c1NC(=O)C1SC(=Nc2ccccc2C)C(c2nc3ccccc3s2)=C1N (centres undefined)	MCF10A rerep inconclusive, SW480 rerep 8.2µM, KB-3-1 tox inconclusive
CCCCCCCCN1C(=O)[C@H](CC(=O)NCCCCc2ccccc2)C[C@@]2(C(=O)OC)CC(C)(C)CC=C12	KB-V1 MDR tox inconclusive, HT1080 IDH1KD tx inconclusive (no result: MCF10A rerep, SW480 rerep)
Fc1cccc(Nc2nc(N3CCOCC3)nc(N3CCOCC3)n2)c1	MCF10A rerep 23µM, SW480 rerep inconclusive, KB-3-1 tox inconclusive
Cc1ccc(-c2nc3ccccc3s2)cc1S(=O)(=O)N1CCOCC1	MCF10A rerep inconclusive, HT1080 IDH1KD tx 17.8µM
COc1ccc(NC(=O)CN(C)C(=O)Cc2n[nH]c(=O)c3ccccc23)cc1	SW480 rerep 23µM
COC(=O)C1=CN(C2CC2)C=C(C(=O)OC)C1c1ccc(C(F)(F)F)cc1	MCF10A rerep inconclusive, SW480 rerep inconclusive
CCOCCCNC(=O)/C(C#N)=C/c1cc(C)c(O)c(C)c1	MCF10A rerep 23.1µM, SW480 rerep inconclusive
N=c1c(C(=O)NCCN2CCOCC2)cc2c(=O)n3ccccc3nc2n1CCc1ccccc1	MCF10A rerep inconclusive, SW480 rerep 10µM
O=C(COC(=O)c1cc(S(=O)(=O)N2CCCCC2)ccc1N1CCOCC1)c1ccccc1	KB-V1 MDR tox 21µM
Cc1cc(C)n(-c2nc(N(C)C)nc(N(C)C)n2)n1	HT1080-NT tox 7.08µM, HT1080 IDH1KD tx 6.31µM
O=C(c1cccs1)N1CCN(C(=O)c2cccs2)C1=S	MCF10A rerep 5.8µM, KB-V1 MDR tox 2.91µM, SW480 rerep 16.4µM, KB-3-1 tox 14.6µM, HT1080-NT tox inconclusive, HT1080 IDH1KD tx 20.6µM
CN(C)c1cccc(C(=O)Nc2nc3ccc(S(=O)(=O)N4CCCC4)cc3s2)c1	KB-V1 MDR tox 21µM, KB-3-1 tox 10µM (no result: MCF10A rerep, SW480 rerep, HT1080-NT tox, HT1080 IDH1KD tx)
Oc1cc(Nc2ccccc2)cc2cccnc12	MCF10A rerep inconclusive, KB-V1 MDR tox inconclusive, KB-3-1 tox inconclusive (no result: HT1080-NT tox, HT1080 IDH1KD tx)
O=C(COc1ccc(Cl)cc1)Nc1ccc(N2CCN(C(=O)c3ccco3)CC2)cc1	MCF10A rerep inconclusive, KB-V1 MDR tox 13µM, KB-3-1 tox inconclusive, HT1080-NT tox inconclusive
Cc1c(Cc2ccccc2)c(=O)oc2c(C)c(OCC(=O)NCC3CCC(C(=O)O)CC3)ccc12 (centres undefined)	none
COc1c(C(=O)Nc2ccc(Br)cn2)ccc2ccccc12	none
O=C(Nc1ccncc1)c1ccc(NS(=O)(=O)c2cccc(F)c2)cc1	MCF10A rerep inconclusive, KB-V1 MDR tox inconclusive, KB-3-1 tox inconclusive
COc1ccc(Cl)cc1NC(=O)c1ccc2c(c1)CCCN2S(C)(=O)=O	none (no result: MCF10A rerep, SW480 rerep, HT1080-NT tox, HT1080 IDH1KD tx)
O=C(CN(C(=O)C1COc2ccccc2O1)c1ccccc1)NCC1CCCO1 (centres undefined)	MCF10A rerep inconclusive, KB-V1 MDR tox inconclusive, HT1080 IDH1KD tx inconclusive
O=C(CCc1ccccc1)NC(=S)Nc1cccc(Br)c1	MCF10A rerep 16µM
O=S1(=O)C[C@H](N2CCCC2)[C@@H](COCc2ccccc2)N1	HT1080 IDH1KD tx inconclusive (no result: MCF10A rerep, SW480 rerep)
O=S(=O)(c1ccccc1)c1nc(-c2cccs2)oc1SCc1ccccc1Cl	none (no result: MCF10A rerep, SW480 rerep, HT1080-NT tox, HT1080 IDH1KD tx)

High-throughput results from PubChem BioAssay.
